Assay results taken from the supplement of paper PMC10849652.
The full data set covers some 8,800 targets. This sample favours those with a hit. About 0.5% of all pairs of compound and target were hits. Values without a mark were called inactive.

Columns and labels:
Assay in all cases: log2 fold change, soluble protein after heating vs DMSO (PISA); higher = thermal stabilisation; K562 lysate, 10 uM; active = over 0.2 and 3.5 SD of the protein, either way, in both replicates (recomputed)
lapatinib = compound: CS(=O)(=O)CCNCc1ccc(-c2ccc3ncnc(Nc4ccc(OCc5cccc(F)c5)c(Cl)c4)c3c2)o1 [lapatinib]
Procedure, shortened: (§1)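 Dounce homogenisation of K562 pellets in PBS pH 7.4 with 1 mM MgCl2 produced a crude extract, used at 1 mg/mL protein. Exposure to 10 μM compound lasted 30 min, and aliquots were then heated for 3 min across 48°C-58°C, pooled and brought to 0.5% NP-40 at 4°C. The supernatant after 21,000xg for 90 min was quantified by TMTpro 16plex LC-MS/MS with channel sums equalised. Duplicate values are given as log-two fold change in thermal stability relative to solvent controls.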

pictilisib = compound: CS(=O)(=O)N1CCN(Cc2cc3nc(-c4cccc5[nH]ncc45)nc(N4CCOCC4)c3s2)CC1 [pictilisib]
Procedure, shortened: as §1

crizotinib = compound: C[C@@H](Oc1cc(-c2cnn(C3CCNCC3)c2)cnc1N)c1c(Cl)ccc(F)c1Cl [crizotinib]
Procedure, shortened: as §1

[1] = compound: C[C@H](C1=CC=C(C=C1)C(=O)NC2=C3C=CNC3=NC=C2)N
Procedure, shortened: as §1

duvelisib = compound: C[C@H](Nc1ncnc2nc[nH]c12)c1cc2cccc(Cl)c2c(=O)n1-c1ccccc1 [duvelisib]
Procedure, shortened: as §1

gandotinib = compound: Cc1cc(Nc2cc(CN3CCOCC3)c3nc(C)c(Cc4ccc(Cl)cc4F)n3n2)n[nH]1 [gandotinib]
Procedure, shortened: as §1

tozasertib = compound: Cc1cc(Nc2cc(N3CCN(C)CC3)nc(Sc3ccc(NC(=O)C4CC4)cc3)n2)n[nH]1 [tozasertib]
Procedure, shortened: as §1

doramapimod = compound: Cc1ccc(-n2nc(C(C)(C)C)cc2NC(=O)Nc2ccc(OCCN3CCOCC3)c3ccccc23)cc1 [doramapimod]
Procedure, shortened: as §1

bafetinib = compound: Cc1ccc(NC(=O)c2ccc(CN3CC[C@H](N(C)C)C3)c(C(F)(F)F)c2)cc1Nc1nccc(-c2cncnc2)n1 [bafetinib]
Procedure, shortened: as §1

[2] = compound: Cc1cccc(CC(=O)N2CCc3c2ccc(-c2cn(C)c4ncnc(N)c24)c3F)n1
Procedure, shortened: as §1

nilotinib = compound: Cc1cn(-c2cc(NC(=O)c3ccc(C)c(Nc4nccc(-c5cccnc5)n4)c3)cc(C(F)(F)F)c2)cn1 [nilotinib]
Procedure, shortened: as §1

[3] = compound: Cc1nc(Nc2n[nH]c3c2CN(C(=O)N[C@H](CN(C)C)c2ccccc2)C3(C)C)c2sccc2n1
Procedure, shortened: as §1

dasatinib = compound: Cc1nc(Nc2ncc(C(=O)Nc3c(C)cccc3Cl)s2)cc(N2CCN(CCO)CC2)n1 [dasatinib]
Procedure, shortened: as §1

[4] = compound: Cc1ncc(-c2ccnc(Nc3ccc(S(C)(=O)=O)cc3)n2)n1C(C)C
Procedure, shortened: as §1

[5] = compound: Cn1cc(-c2ccc3c(c2)CCN3C(=O)Cc2cccc(C(F)(F)F)c2)c2c(N)ncnc21
Procedure, shortened: as §1

quisinostat = compound: Cn1cc(CNCC2CCN(c3ncc(C(=O)NO)cn3)CC2)c2ccccc21 [quisinostat]
Procedure, shortened: as §1

tipifarnib = compound: Cn1cncc1[C@@](N)(c1ccc(Cl)cc1)c1ccc2c(c1)c(-c1cccc(Cl)c1)cc(=O)n2C [tipifarnib]
Procedure, shortened: as §1

[6] = compound: NC(=O)Nc1cc(-c2cccc(F)c2)sc1C(=O)N[C@H]1CCCNC1
Procedure, shortened: as §1

[7] = compound: NC(=O)c1cnc(N[C@@H]2CCCC[C@@H]2N)nc1Nc1cccc(-n2nccn2)c1
Procedure, shortened: as §1

[8] = compound: NC1(c2ccc(-c3nc4ccn5c(=O)[nH]nc5c4cc3-c3ccccc3)cc2)CCC1
Procedure, shortened: as §1

Chain of UniProt O00763 (O00763 whole entry, looked up): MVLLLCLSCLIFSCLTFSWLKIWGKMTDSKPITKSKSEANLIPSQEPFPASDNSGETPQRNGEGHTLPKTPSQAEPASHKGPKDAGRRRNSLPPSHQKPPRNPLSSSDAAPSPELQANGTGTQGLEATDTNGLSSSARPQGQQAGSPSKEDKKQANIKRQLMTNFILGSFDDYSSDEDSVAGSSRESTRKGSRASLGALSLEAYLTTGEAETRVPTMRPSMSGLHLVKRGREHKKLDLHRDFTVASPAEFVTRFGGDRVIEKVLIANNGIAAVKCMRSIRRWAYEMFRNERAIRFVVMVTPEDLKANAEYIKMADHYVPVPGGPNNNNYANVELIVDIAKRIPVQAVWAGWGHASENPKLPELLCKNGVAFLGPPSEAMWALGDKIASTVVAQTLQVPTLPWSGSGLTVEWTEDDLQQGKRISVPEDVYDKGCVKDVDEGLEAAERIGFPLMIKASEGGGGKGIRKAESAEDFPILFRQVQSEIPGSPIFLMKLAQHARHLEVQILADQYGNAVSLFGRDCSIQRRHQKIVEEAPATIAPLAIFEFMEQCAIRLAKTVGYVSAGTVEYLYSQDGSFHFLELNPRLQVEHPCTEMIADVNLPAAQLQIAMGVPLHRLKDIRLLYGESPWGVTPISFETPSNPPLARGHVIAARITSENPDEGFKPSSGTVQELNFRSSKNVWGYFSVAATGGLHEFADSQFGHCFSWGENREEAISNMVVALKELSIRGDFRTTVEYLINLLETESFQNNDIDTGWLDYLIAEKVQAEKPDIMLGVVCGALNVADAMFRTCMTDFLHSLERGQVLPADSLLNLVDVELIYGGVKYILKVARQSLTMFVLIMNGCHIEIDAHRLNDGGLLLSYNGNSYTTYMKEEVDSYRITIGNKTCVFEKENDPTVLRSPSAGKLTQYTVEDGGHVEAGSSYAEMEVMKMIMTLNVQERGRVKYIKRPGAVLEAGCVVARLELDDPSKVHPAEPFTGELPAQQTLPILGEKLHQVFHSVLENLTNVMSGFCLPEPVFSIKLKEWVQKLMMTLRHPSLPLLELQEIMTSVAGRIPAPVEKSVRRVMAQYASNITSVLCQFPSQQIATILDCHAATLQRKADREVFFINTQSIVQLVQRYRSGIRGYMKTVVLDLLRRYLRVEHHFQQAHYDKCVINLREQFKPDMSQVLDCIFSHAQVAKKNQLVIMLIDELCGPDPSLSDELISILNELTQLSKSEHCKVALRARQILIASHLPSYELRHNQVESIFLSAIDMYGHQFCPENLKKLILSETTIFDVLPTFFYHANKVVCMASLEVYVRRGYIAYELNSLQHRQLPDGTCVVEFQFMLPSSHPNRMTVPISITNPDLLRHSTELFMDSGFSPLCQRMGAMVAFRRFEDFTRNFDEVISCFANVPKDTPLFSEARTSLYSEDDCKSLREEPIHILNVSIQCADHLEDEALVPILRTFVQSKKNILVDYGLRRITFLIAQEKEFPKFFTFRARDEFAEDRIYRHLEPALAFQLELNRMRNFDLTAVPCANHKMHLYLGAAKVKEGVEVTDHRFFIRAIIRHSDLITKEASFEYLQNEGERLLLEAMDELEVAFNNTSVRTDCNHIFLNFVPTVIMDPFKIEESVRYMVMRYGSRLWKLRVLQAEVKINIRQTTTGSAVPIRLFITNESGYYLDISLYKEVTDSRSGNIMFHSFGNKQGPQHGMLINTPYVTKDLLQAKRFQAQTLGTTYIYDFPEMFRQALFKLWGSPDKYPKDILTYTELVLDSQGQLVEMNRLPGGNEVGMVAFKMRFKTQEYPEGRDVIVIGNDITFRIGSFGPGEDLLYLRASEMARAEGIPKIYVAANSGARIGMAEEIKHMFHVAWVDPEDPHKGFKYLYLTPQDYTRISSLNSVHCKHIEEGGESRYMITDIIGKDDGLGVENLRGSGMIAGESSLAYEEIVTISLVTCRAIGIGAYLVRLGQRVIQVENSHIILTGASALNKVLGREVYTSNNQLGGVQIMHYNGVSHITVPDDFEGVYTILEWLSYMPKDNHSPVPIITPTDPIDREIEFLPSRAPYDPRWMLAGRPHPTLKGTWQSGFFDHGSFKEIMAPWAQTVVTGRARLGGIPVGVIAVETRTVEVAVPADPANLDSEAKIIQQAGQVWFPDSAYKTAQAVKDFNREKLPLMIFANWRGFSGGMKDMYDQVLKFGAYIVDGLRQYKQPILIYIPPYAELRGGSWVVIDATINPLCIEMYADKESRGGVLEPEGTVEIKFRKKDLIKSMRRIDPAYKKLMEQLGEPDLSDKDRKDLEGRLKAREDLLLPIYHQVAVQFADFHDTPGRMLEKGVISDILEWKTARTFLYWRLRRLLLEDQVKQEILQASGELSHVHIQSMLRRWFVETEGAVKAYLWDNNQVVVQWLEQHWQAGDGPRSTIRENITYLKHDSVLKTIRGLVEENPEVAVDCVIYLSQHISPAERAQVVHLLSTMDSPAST
Chain of UniProt Q9BR61 (Q9BR61 whole entry, looked up): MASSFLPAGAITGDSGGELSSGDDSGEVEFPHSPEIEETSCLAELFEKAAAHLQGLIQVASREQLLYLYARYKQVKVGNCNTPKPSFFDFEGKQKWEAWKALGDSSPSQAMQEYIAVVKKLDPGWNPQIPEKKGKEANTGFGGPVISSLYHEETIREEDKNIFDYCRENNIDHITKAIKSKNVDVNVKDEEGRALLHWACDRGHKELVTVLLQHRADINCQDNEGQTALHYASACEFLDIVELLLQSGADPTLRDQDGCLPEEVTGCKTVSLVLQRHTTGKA
Chain of UniProt P31749 (P31749 whole entry, looked up): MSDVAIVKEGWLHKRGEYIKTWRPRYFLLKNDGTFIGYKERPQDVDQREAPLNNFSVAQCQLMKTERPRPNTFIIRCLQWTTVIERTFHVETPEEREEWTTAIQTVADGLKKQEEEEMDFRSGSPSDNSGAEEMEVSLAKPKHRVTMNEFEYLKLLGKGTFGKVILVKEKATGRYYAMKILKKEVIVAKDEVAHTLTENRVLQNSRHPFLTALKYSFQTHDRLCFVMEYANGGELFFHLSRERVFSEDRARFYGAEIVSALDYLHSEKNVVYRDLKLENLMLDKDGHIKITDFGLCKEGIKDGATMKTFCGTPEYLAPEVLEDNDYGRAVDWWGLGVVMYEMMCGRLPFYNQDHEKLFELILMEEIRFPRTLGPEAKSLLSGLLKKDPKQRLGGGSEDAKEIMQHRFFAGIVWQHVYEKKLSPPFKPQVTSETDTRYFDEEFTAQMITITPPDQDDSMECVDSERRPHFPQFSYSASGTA
Chain of UniProt Q9UNA0 (Q9UNA0 whole entry, looked up): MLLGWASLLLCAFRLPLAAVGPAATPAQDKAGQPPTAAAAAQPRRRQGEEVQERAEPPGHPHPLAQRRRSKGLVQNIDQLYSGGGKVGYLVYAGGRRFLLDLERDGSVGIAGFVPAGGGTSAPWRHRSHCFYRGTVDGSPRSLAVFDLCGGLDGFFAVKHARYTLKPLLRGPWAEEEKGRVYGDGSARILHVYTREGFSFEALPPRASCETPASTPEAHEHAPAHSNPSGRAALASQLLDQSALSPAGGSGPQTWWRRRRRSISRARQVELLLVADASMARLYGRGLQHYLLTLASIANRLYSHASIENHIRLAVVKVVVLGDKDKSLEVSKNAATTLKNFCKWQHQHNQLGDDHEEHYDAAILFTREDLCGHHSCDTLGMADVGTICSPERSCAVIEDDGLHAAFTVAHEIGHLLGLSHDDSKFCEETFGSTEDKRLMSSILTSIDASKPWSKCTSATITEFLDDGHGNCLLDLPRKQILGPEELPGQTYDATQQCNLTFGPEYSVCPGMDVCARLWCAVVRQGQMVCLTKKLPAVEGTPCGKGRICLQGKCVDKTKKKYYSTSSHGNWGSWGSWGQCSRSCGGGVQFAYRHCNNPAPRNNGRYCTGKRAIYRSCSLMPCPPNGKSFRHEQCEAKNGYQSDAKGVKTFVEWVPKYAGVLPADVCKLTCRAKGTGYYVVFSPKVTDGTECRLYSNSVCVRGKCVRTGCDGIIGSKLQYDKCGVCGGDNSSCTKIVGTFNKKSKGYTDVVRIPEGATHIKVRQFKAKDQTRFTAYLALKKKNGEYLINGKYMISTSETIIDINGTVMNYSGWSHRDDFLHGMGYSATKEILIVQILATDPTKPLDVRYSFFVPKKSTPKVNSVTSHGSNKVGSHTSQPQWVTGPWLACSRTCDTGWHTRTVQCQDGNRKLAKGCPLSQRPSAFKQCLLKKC
Chain of UniProt Q9NUQ8 (Q9NUQ8 whole entry, looked up): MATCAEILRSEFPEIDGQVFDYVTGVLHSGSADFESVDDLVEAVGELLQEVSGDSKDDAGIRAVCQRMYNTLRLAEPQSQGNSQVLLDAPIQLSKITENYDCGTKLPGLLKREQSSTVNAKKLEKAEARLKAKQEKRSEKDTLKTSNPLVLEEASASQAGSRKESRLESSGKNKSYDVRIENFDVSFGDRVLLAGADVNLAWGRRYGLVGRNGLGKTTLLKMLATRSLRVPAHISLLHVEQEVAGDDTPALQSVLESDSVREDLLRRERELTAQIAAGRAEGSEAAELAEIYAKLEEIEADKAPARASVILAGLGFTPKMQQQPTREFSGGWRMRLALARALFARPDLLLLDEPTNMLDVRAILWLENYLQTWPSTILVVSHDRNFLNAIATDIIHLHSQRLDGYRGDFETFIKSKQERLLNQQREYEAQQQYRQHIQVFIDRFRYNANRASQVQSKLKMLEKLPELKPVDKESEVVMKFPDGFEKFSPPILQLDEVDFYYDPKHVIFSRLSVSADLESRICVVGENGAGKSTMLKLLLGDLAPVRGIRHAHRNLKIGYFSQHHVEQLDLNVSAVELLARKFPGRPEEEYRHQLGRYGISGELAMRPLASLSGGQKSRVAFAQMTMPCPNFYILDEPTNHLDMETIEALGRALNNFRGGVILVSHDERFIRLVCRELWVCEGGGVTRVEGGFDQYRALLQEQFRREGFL

| Target | log2 fold change (lapatinib) | log2 fold change (pictilisib) | log2 fold change (crizotinib) | log2 fold change [1] | log2 fold change (duvelisib) | log2 fold change (gandotinib) | log2 fold change (tozasertib) | log2 fold change (doramapimod) | log2 fold change (bafetinib) | log2 fold change [2] | log2 fold change (nilotinib) | log2 fold change [3] | log2 fold change (dasatinib) | log2 fold change [4] | log2 fold change [5] | log2 fold change (quisinostat) | log2 fold change (tipifarnib) | log2 fold change [6] | log2 fold change [7] | log2 fold change [8] |
| --- | --- | --- | --- | --- | --- | --- | --- | --- | --- | --- | --- | --- | --- | --- | --- | --- | --- | --- | --- | --- |
| ABI1 isoform 9 (UniProt Q8IZP0) | 0.011 | -0.048 | -0.006 | -0.26 (active) | 0.01 | 0.13 | 0.008 | -0.015 | 0.08 | 0.163 | -0.006 | -0.004 | -0.001 | -0.02 | -0.016 | 0.003 | -0.01 | -0.023 | 0.003 | 0.032 |
| ARHGEF1 (UniProt M0QZR4) | 0.006 | -0.011 | -0.041 | -0.038 | -0.007 | -0.012 | 0.029 | 0.02 | -0.019 | 0.106 | 0.009 | -0.031 | -0.058 | -0.016 | 0.022 | -0.02 | 0.01 | 0.015 | 0.017 | -0.015 |
| ACTG1 (UniProt I3L4N8) | -0.072 | -0.209 | -0.066 | -0.039 | 0.13 | -0.159 | 0.083 | -0.065 | -0.183 | -0.096 | -0.068 | 0.104 | 0.055 | -0.045 | -0.171 | 0.032 | 0.11 | -0.053 | -0.033 | -0.114 |
| ACBD6 (UniProt Q9BR61) | -0.002 | 0.01 | -0.04 | -0.036 | 0.063 | -0.01 | -0.051 | -0.024 | -0.047 | 0.006 | -0.032 | 0.007 | 0.04 | 0.012 | 0.013 | -0.017 | 0.013 | -0.014 | 0.06 | -0.04 |
| ABCF3 (UniProt Q9NUQ8) | -0.019 | 0.006 | -0.033 | 0.02 | 0.018 | -0.075 | 0.063 | 0.011 | -0.062 | 0.017 | -0.025 | 0.014 | -0.053 | 0.001 | 0.044 | -0.04 | -0.003 | 0.012 | 0.011 | -0.062 |
| ACACB (UniProt O00763) | -0.032 | -0.029 | -0.103 | -0.113 | 0.032 | 0.021 | 0.072 | 0.054 | -0.113 | 0.165 | -0.001 | -0.042 | -0.021 | -0.052 | 0.05 | -0.061 | 0.048 | 0.062 | -0.001 | -0.018 |
| AKT1 (UniProt P31749) | 0.054 | 0.002 | -0.049 | -0.034 | -0.008 | -0.048 | 0 | 0.031 | -0.044 | 0.033 | -0.05 | 0.012 | -0.014 | -0.01 | 0.001 | -0.1 | 0.025 | 0 | -0.007 | 0.669 (active) |
| AKAP8L (UniProt Q9ULX6) | 0.017 | -0.018 | 0.053 | -0.05 | 0.038 | 0.033 | 0 | -0.153 | 0.016 | 0.011 | -0.267 (active) | 0.022 | -0.062 | 0.016 | 0.037 | -0.024 | -0.011 | 0.055 | 0.002 | 0.028 |
| ABHD17B (UniProt Q5VST6) | 0.075 | -0.076 | -0.051 | 0.01 | 0.026 | -0.012 | -0.513 (active) | -0.026 | 0.01 | 0.183 | 0.032 | 0.057 | 0.007 | 0.087 | 0.095 | 0.003 | -0.099 | 0.009 | -0.041 | 0.009 |
| ACADS (UniProt P16219) | -0.004 | -0.018 | -0.027 | -0.026 | -0.003 | 0.016 | -0.013 | 0.008 | 0.037 | 0.034 | 0.278 (active) | -0.04 | -0.002 | -0.025 | 0.033 | -0.009 | -0.018 | 0.032 | 0.01 | 0.017 |
| ADAMTS5 (UniProt Q9UNA0) | -0.102 | -0.015 | -0.139 | -0.843 (active) | -0.004 | 0.332 | 0.011 | 0.04 | -0.211 | 0.33 | 0.003 | -0.062 | -0.01 | -0.011 | 0.014 | -0.222 | -0.041 | 0.016 | 0.031 | -0.083 |
| ACOX1 isoform 2 (UniProt Q15067) | -0.003 | -0.003 | -0.004 | -0.112 | -0.012 | 0.167 | 0.043 | 0.024 | -0.01 | 0.054 | 0.104 | 0.005 | 0.065 | -0.011 | 0.019 | 0 | -0.042 | -0.018 | -0.039 | 0 |
| AFF4 (UniProt Q9UHB7) | 0.003 | -0.007 | -0.033 | 0.011 | 0.059 | 0.066 | 0 | 0 | 0.05 | 0.001 | -0.039 | -0.068 | 0.005 | 0.012 | 0.023 | 0.02 | 0.065 | 0.032 | -0.026 | 0.022 |
| ANXA5 (UniProt P08758) | 0.005 | -0.009 | 0.046 | 0.059 | -0.028 | -0.119 | 0.019 | 0.015 | -0.018 | -0.065 | 0.031 | -0.008 | -0.009 | -0.067 | 0.022 | 0.111 | 0.019 | 0.018 | 0.01 | 0.012 |
| ABHD16A (UniProt O95870) | 0.032 | 0.028 | 0.018 | 0.006 | -0.078 | 0.081 | -0.072 | 0.013 | 0.018 | -0.021 | -0.015 | 0.02 | 0.009 | 0.027 | -0.051 | 0.143 | -0.012 | -0.014 | -0.003 | -0.054 |
| AGPAT1 (UniProt Q99943) | -0.122 | 0.009 | -0.029 | -0.019 | 0.009 | -0.034 | 0.041 | 0.028 | -0.057 | 0.091 | -0.021 | -0.004 | -0.069 | 0.055 | -0.062 | 0.043 | -0.058 | -0.028 | 0.028 | -0.003 |
